Compound activity: PubChem, National Center for Advancing Translational Sciences (NCATS)
BAZ2B inh = inhibitors of human BAZ2B bromodomain; 360,000 compounds, 4.4% hits; AlphaScreen BAZ2B-H3K14Ac peptide displacement; Potency, µM (series often up to 114 µM), inactives show top-dose activity change, negative = inhibition, usual class: inhibitors; Q9UIF8; AID 504333; also: % is scaled to controls: 0 for no effect and ±100 for the full control effect; nearly all actives have a fitted effect of over 60% in size
Target sequence (Q9UIF8 whole entry, looked up): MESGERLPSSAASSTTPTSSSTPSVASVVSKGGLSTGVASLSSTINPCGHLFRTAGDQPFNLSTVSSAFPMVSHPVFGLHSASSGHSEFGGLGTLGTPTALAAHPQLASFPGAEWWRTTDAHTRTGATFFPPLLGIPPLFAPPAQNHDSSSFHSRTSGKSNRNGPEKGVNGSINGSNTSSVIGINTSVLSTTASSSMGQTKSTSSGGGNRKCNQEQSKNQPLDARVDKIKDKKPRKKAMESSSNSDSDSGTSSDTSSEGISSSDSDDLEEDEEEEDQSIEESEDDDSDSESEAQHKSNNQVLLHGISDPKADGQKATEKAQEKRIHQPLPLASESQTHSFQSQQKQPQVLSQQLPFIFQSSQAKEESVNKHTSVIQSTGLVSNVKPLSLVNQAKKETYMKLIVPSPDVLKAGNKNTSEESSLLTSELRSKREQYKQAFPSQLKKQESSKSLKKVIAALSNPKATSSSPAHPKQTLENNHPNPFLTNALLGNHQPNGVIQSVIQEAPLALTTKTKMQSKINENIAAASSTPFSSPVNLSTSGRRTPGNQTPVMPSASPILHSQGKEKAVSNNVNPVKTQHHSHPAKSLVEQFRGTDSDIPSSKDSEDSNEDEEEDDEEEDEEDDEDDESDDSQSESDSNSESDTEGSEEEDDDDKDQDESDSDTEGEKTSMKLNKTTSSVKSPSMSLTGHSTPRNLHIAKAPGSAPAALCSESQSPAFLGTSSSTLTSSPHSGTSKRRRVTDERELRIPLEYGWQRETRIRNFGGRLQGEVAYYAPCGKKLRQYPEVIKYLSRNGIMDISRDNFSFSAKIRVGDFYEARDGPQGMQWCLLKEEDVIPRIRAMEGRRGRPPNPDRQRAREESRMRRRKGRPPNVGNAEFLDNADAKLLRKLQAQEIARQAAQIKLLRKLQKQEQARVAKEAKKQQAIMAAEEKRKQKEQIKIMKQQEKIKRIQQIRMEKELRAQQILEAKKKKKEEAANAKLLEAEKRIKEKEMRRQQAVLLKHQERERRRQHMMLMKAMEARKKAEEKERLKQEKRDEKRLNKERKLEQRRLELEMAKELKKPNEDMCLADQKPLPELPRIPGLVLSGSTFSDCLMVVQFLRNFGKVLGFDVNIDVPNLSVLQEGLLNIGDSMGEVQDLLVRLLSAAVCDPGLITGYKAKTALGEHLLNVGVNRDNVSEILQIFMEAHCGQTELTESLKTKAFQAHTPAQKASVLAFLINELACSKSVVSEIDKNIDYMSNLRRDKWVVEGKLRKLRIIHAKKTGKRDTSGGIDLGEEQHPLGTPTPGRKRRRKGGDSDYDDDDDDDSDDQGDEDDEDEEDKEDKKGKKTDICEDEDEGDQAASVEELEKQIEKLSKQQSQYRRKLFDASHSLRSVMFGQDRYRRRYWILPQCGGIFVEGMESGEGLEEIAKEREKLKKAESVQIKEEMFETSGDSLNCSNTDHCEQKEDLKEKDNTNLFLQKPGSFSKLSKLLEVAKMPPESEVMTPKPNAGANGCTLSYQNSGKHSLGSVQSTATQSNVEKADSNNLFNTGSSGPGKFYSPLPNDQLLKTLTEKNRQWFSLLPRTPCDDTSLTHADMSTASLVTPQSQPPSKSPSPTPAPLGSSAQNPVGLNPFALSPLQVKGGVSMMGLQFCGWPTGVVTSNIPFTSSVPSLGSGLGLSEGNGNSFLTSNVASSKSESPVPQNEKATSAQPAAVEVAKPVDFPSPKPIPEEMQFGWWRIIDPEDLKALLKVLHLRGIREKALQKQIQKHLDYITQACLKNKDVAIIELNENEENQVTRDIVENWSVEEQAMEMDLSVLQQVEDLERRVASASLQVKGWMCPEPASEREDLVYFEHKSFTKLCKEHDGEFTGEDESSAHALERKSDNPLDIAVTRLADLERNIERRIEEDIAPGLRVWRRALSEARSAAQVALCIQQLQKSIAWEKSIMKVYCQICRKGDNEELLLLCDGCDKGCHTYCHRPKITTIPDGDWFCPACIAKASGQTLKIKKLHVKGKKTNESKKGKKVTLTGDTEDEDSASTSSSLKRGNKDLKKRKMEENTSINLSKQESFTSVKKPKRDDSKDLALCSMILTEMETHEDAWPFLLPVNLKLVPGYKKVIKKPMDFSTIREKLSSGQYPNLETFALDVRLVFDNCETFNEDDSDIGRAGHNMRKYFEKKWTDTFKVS
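AlphaScreen displacement of biotin-H3(5-23)K14Ac peptide (50 nM final) from BAZ2B (50 nM final) in PBS pH 7.4, 0.01% Tween-20; complex preformed 30 min RT, then compounds (top 110 uM) 30 min RT, beads 20 min dark.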
Sfp PPTase inh = Sfp phosphopantetheinyl transferase inhibition | 310,000 compounds, 3.5% hits | Biochemical Sfp PPTase activity, qHTS | AID 1490 | Q9F4F7 | Potency, µM, for inactives: largest response in the series, negative = inhibition, most hits filed as inhibitors;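 also: the enzyme is Sfp with the accession as filed and its product quenches rhodamine fluorescence; 0% = enzyme reaction without inhibitor and -100% = no enzyme wells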
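Buffer: 50 mM Hepes-Na pH 7.6, 10 mM MgCl2, 0.01% Nonidet P-40, 0.01% BSA. Enzyme 15 nM, pre-exposed to compound 15 min; substrates then added and fluorescence change tracked over 30 min.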
HP1b binding inh = blocks HP1-beta chromodomain binding to methylated histone tails. 390,000 compounds, 0.56% hits. AID 540317. Potency, µM (highest dose often 114 µM), for inactives: at the highest dose activity change, negative = inhibition, hits mostly inhibitors. AlphaScreen HP1-beta / biotin-H3K9me3 peptide binding. P83916; also: nearly all actives have a fitted effect of over 70% in size
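HP1-beta protein (50 nM final) preincubated 30 min at room temperature with biotinylated H3(1-18)K9me3 peptide (50 nM) in PBS pH 7.4, 0.01% Tween-20, then compound added for 30 min. AlphaScreen streptavidin donor/nickel chelate acceptor beads (10 ug/mL final), 30 min dark, luminescence read.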
JMJD2A Tudor inh = JMJD2A Tudor domain (human) inhibition | O75164 | AlphaScreen JMJD2A-Tudor / H3K4me3 peptide binding | Potency, µM (titrated, usually from 114 µM), without a hit: top-dose activity change, negative = inhibition, actives largely listed as inhibitors | 390,000 compounds, 4.4% hits; also: % is scaled to controls: 0 for no effect and ±100 for the full control effect; nearly all actives have a fitted effect of over 50% in size
G9a inh = blocks human histone lysine methyltransferase G9a | AID 504332 | G9a H3K9 monomethylation, AlphaScreen, 2 h | 350,000 compounds, 8.8% hits | Q96KQ7 | Potency, µM (titrated, usually from 102 µM), inactives show top-dose activity, negative = inhibition, usual class: inhibitors; also: % is scaled to controls: 0 for no effect and ±100 for the full control effect; nearly all actives have a fitted effect of over 75% in size
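Signal arises when biotinylated H3K9 peptide, once monomethylated, bridges streptavidin donor and antibody-captured acceptor beads. Enzyme at 20 nM was preincubated 15 min with test compounds; peptide 500 nM and SAM 20 uM then reacted for 2 h.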
ALOX12 inh = blocks human arachidonate 12S-lipoxygenase; P18054; purified 12hLO, xylenol orange hydroperoxide absorbance; Potency, µM (titrated, usually from 108 µM), for the others: at the top dose activity change, negative = inhibition, hits mostly inhibitors; 580,000 compounds, 1.1% hits; AID 1671190; also: % is scaled to controls: 0 for no effect and ±100 for the full control effect
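Purified human 12hLO at 150 nM in 25 mM Hepes, 0.01% Triton X-100, pH 7.0, preincubated 15 min at room temperature with compound. Reaction started with 40 uM arachidonic acid, 30 min at room temperature. Hydroperoxide measured by Fe-xylenol orange, 573/405 nm absorbance ratio.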
The depositor's hits bear a star; [ ] = dose if it differs, or a comment. Compounds with a hit are over-represented: about 8.7% of the library has one in this group of screens. Calls follow the shape of the dose curve; as a rule, active = well fitted curve in the direction sought with a large enough effect; inconclusive = small, poorly fitted or top-dose-only effect, or another doubt; inactive = no such curve, though single readings can be large; an effect the other way counts as inactive or inconclusive. Potency is read from the fitted curve at half-maximal effect.

For O=C(Nc1nc(-c2ccccn2)cs1)c1ccccc1-n1cnnn1 the results were BAZ2B inh 22.4µM*, Sfp PPTase inh 15.8µM*, HP1b binding inh -14.7%, JMJD2A Tudor inh inconclusive, G9a inh 10µM* and ALOX12 inh inconclusive.
CCCCCCCCS(=O)C1CCS(=O)(=O)C1 (stereo not drawn) was read as BAZ2B inh 1.5%, Sfp PPTase inh 11.7%, HP1b binding inh 45.7%, JMJD2A Tudor inh 11.3%, G9a inh 39.8µM* and ALOX12 inh inconclusive.
For Cc1nn(-c2ccccc2)c(N)c1N=Nc1ccc(Cl)cc1 the results were BAZ2B inh 39.8µM*, Sfp PPTase inh inconclusive, HP1b binding inh inconclusive, JMJD2A Tudor inh 44.7µM*, G9a inh 35.5µM* and ALOX12 inh inconclusive.
O=C(CN1CCOCC1)Nc1nc2ccc([N+](=O)[O-])cc2s1 was read as BAZ2B inh -27.1%, Sfp PPTase inh -2.9%, HP1b binding inh 29.5%, JMJD2A Tudor inh 10µM*, G9a inh -46.4% and ALOX12 inh 2.3%.
COc1ccc(CNC(=O)Cn2ccn3nc(-c4ccc(F)cc4)c(CO)c3c2=O)cc1OC was read as ALOX12 inh 30.8%.
For CC1(C)CC(=O)CC2(C1)NCC(c1ccccc1)c1c2[nH]c2ccccc12 (stereo not drawn) the results were BAZ2B inh -34.8%, Sfp PPTase inh -3.4%, HP1b binding inh 16.5%, JMJD2A Tudor inh inconclusive, G9a inh inconclusive and ALOX12 inh -29.7%.
Screening Cc1ccc(-c2cnc(CCC(=O)N(C)CC(=O)Nc3ccccc3Br)o2)cc1 returned ALOX12 inh -28.1%.
For Cc1nnc([C@H]2CCN(CCCc3ccccc3)C2)o1 the results were ALOX12 inh 68.1%[176 µM].
Cc1cccc(C)c1NC(=O)c1ccc(-c2cc(F)ccc2F)o1 was read as ALOX12 inh -3.2%.
Screening N=C1S/C(=C\c2ccc(-c3cccc(Cl)c3)o2)C(=O)N1c1nccs1 returned BAZ2B inh -31.5%, Sfp PPTase inh 35.5µM*, HP1b binding inh -14.7%, JMJD2A Tudor inh inconclusive, G9a inh 3.55µM* and ALOX12 inh -24.1%.
Screening Cc1cc(Br)ccc1OCCCCNCCO returned BAZ2B inh inconclusive, Sfp PPTase inh -16.2%, HP1b binding inh inconclusive, JMJD2A Tudor inh 3.16µM* and ALOX12 inh -16.3%.
Screening COc1cccc(C(c2nnnn2CC2CCCO2)N2CCN(C(=O)c3ccco3)CC2)c1OC (stereo not drawn) returned BAZ2B inh inconclusive, Sfp PPTase inh 7.0%, HP1b binding inh 13.2%, JMJD2A Tudor inh -25.9%, G9a inh -9.8% and ALOX12 inh -11.5%.
For Cc1cccc(C)c1NC(=O)CN(C)C(=O)CCc1nc2sc3c(c2c(=O)[nH]1)CCCC3 the results were BAZ2B inh inconclusive, HP1b binding inh 27.3%, JMJD2A Tudor inh -23.6%, G9a inh 10.4%[12.7 µM] and ALOX12 inh 107.3%.
`Cc1[nH]c2ccccc2c1/C=N/NC(=O)c1cccs1` gave BAZ2B inh inconclusive, Sfp PPTase inh -21.9%, HP1b binding inh 14.3%, JMJD2A Tudor inh inconclusive, G9a inh inconclusive and ALOX12 inh 1.1%.
For CCN(Cc1ccc(OC)c(OC)c1)S(=O)(=O)c1cnn(C)c1 the results were ALOX12 inh 14.9%.
Cc1nc(=S)n(-c2ccccc2)[nH]1 was read as BAZ2B inh 5.6%, Sfp PPTase inh inconclusive, HP1b binding inh 43.3%, JMJD2A Tudor inh 7.08µM*, G9a inh 14.1µM* and ALOX12 inh inconclusive.
`CCN(CC)Cc1ccc(CNC(=O)c2ccc(Br)cc2F)cc1` gave ALOX12 inh -4.7%.
For COCCN(C(=O)CSc1nnc(-c2ccc(C)cc2)n1N)c1c(N)n(Cc2ccccc2)c(=O)[nH]c1=O the results were BAZ2B inh -9.7%, Sfp PPTase inh -0.5%, HP1b binding inh 18.6%, JMJD2A Tudor inh -14.0% and ALOX12 inh 482.6%.
COc1ccc(-c2nc3cc(C(C)C)ccc3o2)cc1NC(=O)COc1ccc([N+](=O)[O-])cc1 was read as ALOX12 inh -0.1%.
Screening Cc1cc(C)nc(OC(C(=O)O)C(OCCC(C)C)(c2ccccc2)c2ccccc2)n1 (stereo not drawn) returned BAZ2B inh -17.2%, Sfp PPTase inh 15.1%, HP1b binding inh 22.3%, JMJD2A Tudor inh -13.3%, G9a inh 4.0% and ALOX12 inh inconclusive.
For Cc1cccc(NC(=O)CCc2nc3sc4c(c3c(=O)[nH]2)CCCC4)n1 the results were BAZ2B inh inconclusive, HP1b binding inh -31.1%, JMJD2A Tudor inh inconclusive, G9a inh -31.7%[59 µM] and ALOX12 inh inconclusive.
Screening CC(C)(C)c1ccc(-c2n[nH]c(=S)n2/N=C/c2ccncc2)cc1 returned BAZ2B inh -9.3%, Sfp PPTase inh -3.4%, HP1b binding inh 6.8%, JMJD2A Tudor inh inconclusive, G9a inh 2.51µM* and ALOX12 inh inconclusive.
For Fc1ccc(N2CCN(c3nc(CN4CCOCC4)nc4scc(-c5ccccc5)c34)CC2)cc1 the results were BAZ2B inh 11.2µM*, Sfp PPTase inh -14.8%, HP1b binding inh inconclusive, JMJD2A Tudor inh 44.7µM*, G9a inh 8.91µM* and ALOX12 inh -1.3%.
`O=C(CSc1nncn1-c1ccccc1)Nc1ccc(N2CCOCC2)cc1` gave BAZ2B inh -5.7%, Sfp PPTase inh 6.1%, HP1b binding inh -12.3%, JMJD2A Tudor inh 10µM* and ALOX12 inh 24.2%.
For Cc1ccc(CN2CCSc3ccc(C(=O)N4CCN(c5ccccc5)CC4)cc32)cc1 the results were BAZ2B inh -16.2%, HP1b binding inh 0.2%, JMJD2A Tudor inh inconclusive, G9a inh 17.8µM* and ALOX12 inh -11.9%.
O=C1NC2(CCN(C(=O)c3ccccc3F)C2)N=C1c1cccnc1 (stereo not drawn) was read as ALOX12 inh 50.5%.
For Cc1cc(C)c(NC(=O)Cn2cc(S(=O)(=O)Cc3ccccc3F)c3ccccc32)c(C)c1 the results were BAZ2B inh -15.3%, HP1b binding inh 3.2%, JMJD2A Tudor inh -20.1%, G9a inh 3.1%[59 µM] and ALOX12 inh inconclusive.
For CCC(=O)Nc1ccc(-c2nnc(SCC(=O)Nc3nccs3)n2C)cc1 the results were BAZ2B inh -5.4%, Sfp PPTase inh 8.3%, HP1b binding inh 26.9%, JMJD2A Tudor inh 89.1µM*, G9a inh 39.8µM* and ALOX12 inh -7.8%.
COc1ccc(N=C2C(=O)N3c4c(cccc42)C(C)=CC3(C)C)cc1 was read as BAZ2B inh 35.5µM*, Sfp PPTase inh -7.7%, HP1b binding inh 28.2µM*, JMJD2A Tudor inh 14.1µM*, G9a inh 10µM* and ALOX12 inh -24.6%.
`COc1ccc(OC)c(CN2CCN(C(=O)c3cc4ccccc4cc3O)CC2)c1` gave BAZ2B inh -38.7%, Sfp PPTase inh 4.5%, HP1b binding inh -29.1%, JMJD2A Tudor inh inconclusive, G9a inh inconclusive and ALOX12 inh -25.8%.
For Cc1cccc(CC(=O)N2C[C@@H](F)C[C@H]2C(=O)N2CCCCC2)c1 the results were ALOX12 inh 23.7%.
O=[N+]([O-])c1cc(-c2nnc(Nc3ccc(O)cc3)c3ccccc23)ccc1N1CCOCC1 was read as BAZ2B inh inconclusive, Sfp PPTase inh -9.7%, HP1b binding inh inconclusive, JMJD2A Tudor inh inconclusive, G9a inh 20µM* and ALOX12 inh 2.5%.
`O=C(NCCc1ccc(F)cc1)c1cc(-c2cccnc2)nc2ccccc12` gave ALOX12 inh -9.7%.
Screening Nc1ccc(N(c2ccccc2)c2ccc(N)cc2)cc1 returned BAZ2B inh 25.1µM*, Sfp PPTase inh -13.2%, HP1b binding inh 39.8µM*, JMJD2A Tudor inh 15.8µM*, G9a inh 1.26µM* and ALOX12 inh -17.0%.
